# Assay results from article PMC11995724, “Antibiotic target discovery by integrated phenotypic and activity-based profiling of electrophilic fragments” (Cell chemical biology, 2025).
# The campaign covered roughly 3,200 compounds. About 75 (2%) showed an effect of 50% or more. Only a selection was taken, and strong results are over-represented in it overall.
# Test system: T1, S. aureus MSSA476
# T1 construct: MSSA476
# Design: species or system S. aureus MSSA476 (TSB) or V. cholerae SAD30 (LB); 384-well bacterial growth screen at 25 uM, OD600 relative to DMSO control
# Settings: relative growth, OD600, TSB; 25 µM; inhibitor
row,Structure (SMILES),% of control remaining [%]
1,"Cc1cc(C(=O)CCl)c(C)n1-c1ccccn1 [10-C16, 2-chloro-1-[2,5-dimethyl-1-(pyridin-2-yl)-1H-pyrrol-3-yl]ethan-1-one]",117.5
2,"Cc1cc(C(=O)CCl)c(C)n1Cc1ccc(F)cc1 [10-N17, 2-chloro-1-{1-[(4-fluorophenyl)methyl]-2,5-dimethyl-1H-pyrrol-3-yl}ethan-1-one]",4.6875
3,"COc1ccccc1NC(=O)C(C#N)=Cc1ccc(C)s1 [8-B15, 2-cyano-N-(2-methoxyphenyl)-3-(5-methylthiophen-2-yl)prop-2-enamide]",118.838
4,"Cc1ccc(-n2c(C)cc(C(=O)CCl)c2C)cc1F [10-C06, 2-chloro-1-[1-(3-fluoro-4-methylphenyl)-2,5-dimethyl-1H-pyrrol-3-yl]ethan-1-one]",-0.3125
5,"N#CC(=Cc1c(F)cccc1F)C(=O)NCCc1ccccc1 [8-D18, 2-cyano-3-(2,6-difluorophenyl)-N-(2-phenylethyl)prop-2-enamide]",118.174
6,"CC(C)CNC(=O)c1ccccc1NC(=O)CCl [4-E04, 2-(2-chloroacetamido)-N-(2-methylpropyl)benzamide]",88.4231
7,"COCCn1c(C)cc(C(=O)CCl)c1C [10-D13, 2-chloro-1-[1-(2-methoxyethyl)-2,5-dimethyl-1H-pyrrol-3-yl]ethan-1-one]",103.125
8,"O=C1C=CC(=O)N1c1ccc(SC(F)F)cc1 [10-A18, 1-{4-[(difluoromethyl)sulfanyl]phenyl}-2,5-dihydro-1H-pyrrole-2,5-dione]",29.6875
9,"CC(c1ccc(C(F)(F)F)cc1F)N(C)C(=O)CCl (stereo not drawn) [7-P18, 2-chloro-N-{1-[2-fluoro-4-(trifluoromethyl)phenyl]ethyl}-N-methylacetamide]",94.5055
10,"O=C1C=CC(=O)N1c1cc(C(F)(F)F)ccc1Cl [10-G09, 1-[2-chloro-5-(trifluoromethyl)phenyl]-2,5-dihydro-1H-pyrrole-2,5-dione]",133.75
11,"C=CC(=O)NCCc1ccccc1OC [2-O03, N-[2-(2-methoxyphenyl)ethyl]prop-2-enamide]",95.7354
12,"O=C(CCl)N1c2ccccc2SCC1c1ccccc1 (stereo not drawn) [4-M18, 2-chloro-1-(3-phenyl-3,4-dihydro-2H-1,4-benzothiazin-4-yl)ethan-1-one]",9.528
13,"N#CC(=Cc1cccc2ccccc12)C(=O)NCc1ccccc1 [8-O19, N-benzyl-2-cyano-3-(naphthalen-1-yl)prop-2-enamide]",104.896
14,"CC(NC(=O)CCl)C(=O)Nc1ccc(Cl)cc1 (stereo not drawn) [5-G11, 2-(2-chloroacetamido)-N-(4-chlorophenyl)propanamide]",83.4244
15,"CCOc1ccc(N2C(=O)C=CC2=O)cc1 [10-A14, 1-(4-ethoxyphenyl)-2,5-dihydro-1H-pyrrole-2,5-dione]",141.563
16,"COCC(NC(=O)C(C)Cl)c1ccccn1 (stereo not drawn) [6-B13, 2-chloro-N-[2-methoxy-1-(pyridin-2-yl)ethyl]propanamide]",95.6098
17,"Cc1cc(C(=O)CCl)c(C)n1-c1ccc(Cl)c(Cl)c1 [10-D18, 2-chloro-1-[1-(3,4-dichlorophenyl)-2,5-dimethyl-1H-pyrrol-3-yl]ethan-1-one]",-0.3125
18,"C=CC(=O)NCc1oc(CC)nc1C [3-P15, N-[(2-ethyl-4-methyl-1,3-oxazol-5-yl)methyl]prop-2-enamide]",86.7218
19,"Cc1cc(C(=O)CCl)c(C)n1CCc1ccc(F)cc1 [10-G14, 2-chloro-1-{1-[2-(4-fluorophenyl)ethyl]-2,5-dimethyl-1H-pyrrol-3-yl}ethan-1-one]",123.75
20,"C=CC(=O)N(CC)CC(=O)N1CCCC(F)(F)C1 [2-G14, N-[2-(3,3-difluoropiperidin-1-yl)-2-oxoethyl]-N-ethylprop-2-enamide]",112.446

row,Structure (SMILES),% of control remaining [%]
1,"CCc1nsc(N2CCN(C(=O)C(C#N)=Cc3ccco3)CC2)n1 [9-K05, 2-[4-(3-ethyl-1,2,4-thiadiazol-5-yl)piperazine-1-carbonyl]-3-(furan-2-yl)prop-2-enenitrile]",96.779
2,"O=C(CCl)c1ccc(Oc2ccccc2)cc1 [10-G20, 2-chloro-1-(4-phenoxyphenyl)ethan-1-one]",-0.625
3,"C=CC(=O)N1CCC(C(=O)NCc2ncnn2CC)CC1 [3-P03, N-[(1-ethyl-1H-1,2,4-triazol-5-yl)methyl]-1-(prop-2-enoyl)piperidine-4-carboxamide]",135.829
4,"COc1ccc(-n2c(C)cc(C(=O)CCl)c2C)cc1 [10-I12, 2-chloro-1-[1-(4-methoxyphenyl)-2,5-dimethyl-1H-pyrrol-3-yl]ethan-1-one]",127.813
5,"CCCc1ccc(C(=O)CCl)cc1 [10-C04, 2-chloro-1-(4-propylphenyl)ethan-1-one]",134.375
6,"O=C1C=CC(=O)N1c1ccccc1Sc1ccccc1 [10-K12, 1-[2-(phenylsulfanyl)phenyl]-2,5-dihydro-1H-pyrrole-2,5-dione]",129.063
7,"Cc1c(C#N)c(NC(=O)CCl)n(Cc2ccco2)c1C [4-D09, 2-chloro-N-{3-cyano-1-[(furan-2-yl)methyl]-4,5-dimethyl-1H-pyrrol-2-yl}acetamide]",96.0457
8,"Cc1cc(C(=O)CCl)c(C)n1Cc1ccccc1 [10-M14, 1-(1-benzyl-2,5-dimethyl-1H-pyrrol-3-yl)-2-chloroethan-1-one]",143.438
9,"Cl.O=C(CCl)c1ccncc1 [10-M09, 2-chloro-1-(pyridin-4-yl)ethan-1-one hydrochloride]",111.875
10,"CC(=O)NCCc1ccc(C(=O)CCl)s1 [10-P03, N-{2-[5-(2-chloroacetyl)thiophen-2-yl]ethyl}acetamide]",143.125
11,"C=CC(=O)Nc1cccc(-c2nc(COC)no2)c1C [1-J08, N-{3-[3-(methoxymethyl)-1,2,4-oxadiazol-5-yl]-2-methylphenyl}prop-2-enamide]",101.626
12,"O=C(Nc1nccs1)N1CCSSCC1 [10-O22, N-(1,3-thiazol-2-yl)-1,2,5-dithiazepane-5-carboxamide]",109.063
13,"CC(Cl)C(=O)Nc1sc(-c2ccccc2)cc1C(N)=O (stereo not drawn) [4-H13, 2-(2-chloropropanamido)-5-phenylthiophene-3-carboxamide]",58.3135
14,"N#Cc1cc([N+](=O)[O-])ccc1NC(=O)CCl [4-O09, 2-chloro-N-(2-cyano-4-nitrophenyl)acetamide]",100.619
15,"N#CC(=Cc1cccc(Cl)c1Cl)C(=O)NCCc1ccccc1 [8-J06, 2-cyano-3-(2,3-dichlorophenyl)-N-(2-phenylethyl)prop-2-enamide]",0.6639
16,"N#CC(=Cc1c(Cl)cccc1Cl)C(=O)NCCc1ccccc1 [8-B14, 2-cyano-3-(2,6-dichlorophenyl)-N-(2-phenylethyl)prop-2-enamide]",39.834
17,"O=CN1CCc2cc(C(=O)CCl)ccc21 [10-K20, 5-(2-chloroacetyl)-2,3-dihydro-1H-indole-1-carbaldehyde]",102.813
18,"C=CC(=O)Nc1cc(-c2ccco2)nn1C(C)(C)C [1-K19, N-[1-tert-butyl-3-(furan-2-yl)-1H-pyrazol-5-yl]prop-2-enamide]",129.407
19,"O=C1CCc2cc(C(=O)CCl)ccc2N1 [10-M03, 6-(2-chloroacetyl)-1,2,3,4-tetrahydroquinolin-2-one]",83.125
